Screening results deposited in PubChem BioAssay by National Center for Advancing Translational Sciences (NCATS).
The list is not random: actives were taken first. Their share in the collection is about 10%.
G9a inh: inhibitors of human histone lysine methyltransferase G9a; G9a H3K9 monomethylation, AlphaScreen, 2 h; Potency, µM (doses to about 102 µM), without a hit: at the highest dose activity, negative = inhibition, most hits filed as inhibitors; hit rate 8.8% among 350,000; AID 504332; further: potency means the concentration at half of the fitted maximal effect; nearly all actives have a fitted effect of over 75% in size
Target sequence (Q96KQ7 913-1193 limits assumed): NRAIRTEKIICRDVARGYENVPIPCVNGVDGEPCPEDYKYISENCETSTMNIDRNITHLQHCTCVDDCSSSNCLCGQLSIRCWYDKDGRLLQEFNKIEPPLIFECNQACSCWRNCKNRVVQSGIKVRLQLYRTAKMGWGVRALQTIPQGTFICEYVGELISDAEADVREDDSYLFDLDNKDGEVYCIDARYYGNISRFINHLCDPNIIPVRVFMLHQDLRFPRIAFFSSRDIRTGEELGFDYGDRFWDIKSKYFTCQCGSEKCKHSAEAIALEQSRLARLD
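G9a (20 nM) preincubated 15 min RT with compounds, then 500 nM biotinylated H3K9 peptide and 20 uM SAM added; 2 h RT reaction. Monomethyl-H3K9 product detected by AlphaScreen with anti-H3K9me1 antibody, streptavidin donor and anti-rabbit IgG acceptor beads.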
MmCpn inh: inhibitors of Methanococcus maripaludis chaperonin TRiC (MmCpn); purified Mm-Cpn ATPase, ADP Transcreener TR-FRET; Potency, µM (series often up to 76.9 µM), for the others: top-dose activity, negative = inhibition, most hits filed as inhibitors; hit rate 0.031% among 330,000; AID 504842; further: potency means the concentration at half of the fitted maximal effect; nearly all actives have a fitted effect of over 80% in size
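ATP (10 uM final) was added to archaeal chaperonin (25 nM final) after 10 min exposure to test compound at 37°C; after 30 min further incubation, ADP was detected by competitive TR-FRET.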
CCT chaperon mod: cytosolic chaperonin activity modulation; purified chaperonin ATPase assay, HTRF ADP detection, 30 min; activity change, % (test concentration not listed), hits read low; hit rate 0.3% among 360,000; AID 651819; in the data active means activity change below about -30%
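TRiC (40 or 20 nM final, by batch activity) in 30 mM Tris pH 7.4, 100 mM KCl, 5 mM MgCl2, 1 mM DTT was treated with compound at 76 uM single dose, then 10 uM ATP, 30 min at 37 °C. ADP was read by HTRF Transcreener.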
PLK1 PBD inh: blocks phosphopeptide binding to human PLK1 polo-box domain; Plk1 PBD binding of FITC phosphopeptide, fluorescence polarization; hit rate 2.8% among 360,000; Potency, µM, for the others: max response, negative = inhibition, usual class: inhibitors; P53350; further: potency means the concentration at half of the fitted maximal effect; series mostly up to about 57 µM; nearly all actives have a fitted effect of over 65% in size
Sfp inh: Sfp phosphopantetheinyl transferase inhibition | Q9F4F7 | Biochemical Sfp PPTase activity, qHTS | Potency, µM, for the others: largest response in the series, negative = inhibition, hits mostly inhibitors | hit rate 3.5% among 310,000 | AID 1490;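 further: the enzyme is Sfp with the accession as filed and its product quenches rhodamine fluorescence; potency means the concentration at half of the fitted maximal effect; 0% = enzyme reaction without inhibitor and -100% = no enzyme wells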
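With Hepes-Na pH 7.6 buffer containing 10 mM MgCl2, Sfp (15 nM) modified BHQ-2-YbbR (12.5 uM) using rhodamine-CoA (5 uM). Two reads 30 minutes apart at 525/598 nm yielded each well's rate.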
VDR inh: inhibitors of human vitamin D receptor; P11473; VDR-SRC2-3 peptide fluorescence polarization, 2 h; Potency, µM, inactives show max response, negative = inhibition, usual class: inhibitors; hit rate 0.93% among 400,000; AID 504847; further: potency means the concentration at half of the fitted maximal effect
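Inhibition of the VDR/SRC2-3 peptide interaction is quantified by fluorescence polarization. Compounds (23 nl, pintool) incubate with the reagents for 2 hours at ambient room temperature.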
* = called active by the depositor; ? = inconclusive; nt = not tested or not shown; ! = not confirmed by another sample; [ ] = another dose, or the depositor's remark. Unless noted, the call rests on the fitted dose curve; in most records, active means well fitted curve in the direction sought with a large enough effect; inconclusive means small, poorly fitted or top-dose-only effect, or another doubt; inactive means no such curve, though single readings can be large; an effect the other way counts as inactive or inconclusive. Unless noted, on the % scale 0 is the no-effect control and ±100 the full control effect.

SMILES	G9a inh	MmCpn inh	CCT chaperon mod	PLK1 PBD inh	Sfp inh	VDR inh
NC(CCCCCP(=O)(O)O)C(=O)O (configuration not stated)	5.97µM*	nt	nt	nt	nt	1.7%
CC(C)CN1CCC2(CC1)CCN(S(C)(=O)=O)CC2	6.8%[12.7 µM]	nt	nt	nt	18.7%	4.2%
CCOc1ccc(N2C(=O)NC(=O)/C(=C\c3ccc(N4CCCCC4)o3)C2=O)cc1	44.7µM*	1.6%	-2.9	79.9%	-7.1%	0.8%
CCn1c(O)c(C(c2ccccn2)c2c(O)n(CC)c(=S)[nH]c2=O)c(=O)[nH]c1=S	?	-1.5%	0.3	-6.0%	50.1µM*	-8.4%
CC(N=Cc1c(O)[nH]c(=O)[nH]c1=O)c1ccccc1 (configuration not stated)	5.62µM*	1.6%	-0.9	-13.8%	9.4%	-8.6%
C=CCn1c(O)c(C(CC)=NCCN2CCOCC2)c(=O)[nH]c1=O	39.8µM*	-0.7%	-0.3	-7.7%	5.2%	-5.7%
CCOc1cc(C=C2C(=O)NC(=O)NC2=O)ccc1OS(=O)(=O)c1ccccc1	22.4µM*	0.7%	1.8	3.36µM*	50.1µM*	79.4µM*
CNCC(O)c1cccc(OC(=O)c2ccccc2C)c1 (configuration not stated)	56.2µM*	0.5%	0.4	-18.9%	6.6%	-22.4%
O=C=NCCCCN=C=O	nt	nt	nt	nt	7.7%	-12.9%
COc1ccc2[nH]c(C)c(CCNCc3cn(C)c4ccccc34)c2c1	7.08µM*	-5.6%	-0.1	4.3%	nt	4.0%
COc1cc(C=C2C(=O)NC(=O)NC2=O)ccc1OS(=O)(=O)c1ccccc1[N+](=O)[O-]	10µM*	-0.2%	0.3	2.67µM*	50.1µM*	44.7µM*
CC(=O)OCC1=C(C(=O)[O-])N2C(=O)[C@@H](NC(=O)CCC[C@@H](N)C(=O)[O-])[C@H]2SC1.[Zn+2]	14.3%[12.7 µM]	nt	nt	nt	nt	nt
C=CCc1cc(OC)c2c(c1OC)OCO2	nt	nt	nt	nt	8.1%	-0.2%
N#CC(C#N)=Cc1ccc(C=C(C#N)C#N)cc1	50.1µM*	-8.0%	1.8	-28.8%	?	?
O=C(Cc1ccccc1)N1CCN(Cc2ccccc2Cl)CC1	44.7µM*	-1.4%	-0.8	-3.7%	?	3.3%
COc1ccc(-n2c(O)c(C(C)=NCC3CCCO3)c(=O)[nH]c2=O)cc1 (configuration not stated)	nt	0.4%	-0.5	-0.9%	-1.1%	3.0%
CNC1C2CN3CCC(O2)C13 (configuration not stated)	nt	nt	nt	nt	0.7%	nt
CCc1ccc(CN2CCN(Cc3cc(Br)ccc3O)CC2)cc1	25.1µM*	0.2%	1.2	-6.9%	?	-9.1%
Oc1c(Cl)cccc1Cc1cc(Cl)cc(Cl)c1O	nt	nt	-0.1	26.7µM*	nt	-15.1%
COc1ccc(CCn2c(NN=C3CCCCC3)nc3c2c(=O)[nH]c(=O)n3C)cc1	-6.4%[59 µM]	0.1%	0.8	?	?	4.7%
CCCCC/C=C\C/C=C\C/C=C\C/C=C\CCCCOC(CO)CO	16.7%[59 µM]	nt	nt	nt	-7.6%	-7.1%
CCOc1cc(C=C2C(=O)NC(=O)NC2=O)ccc1OCC(=O)N1CCOCC1	8.91µM*	-3.9%	0.3	?	?	?
COc1cc(C(=O)O)cc(OC)c1OC	nt	nt	-1.1	-0.5%	nt	-9.3%
CCOP(=S)(OCC)Oc1cc(C)nc(N(CC)CC)n1	nt	nt	nt	nt	-20.1%	?
CCCCC1C(=O)NC(=S)NC1=O	4.47µM*	1.6%	nt	nt	10µM*	nt
CCOC(=O)c1ccccc1NC(=O)c1c(O)[nH]c(=S)[nH]c1=O	nt	nt	-1.0	-7.5%	nt	2.4%
N#CC(C#N)=C(C#N)c1ccc(Nc2ccccc2)cc1	2.9%[0.501 µM]	-1.2%	0.8	-16.9%	?	50.1µM*
c1cc(CN2CCCC3(CCNCC3)C2)ccn1	-8.7%[12.7 µM]	nt	nt	nt	0.9%	?
